An excerpt weighted towards active compounds, which were near 2.8% of everything screened.
WRN helicase inh: qHTS for Inhibitors of WRN Helicase | Bifunctional 3'-5' exonuclease/ATP-dependent helicase WRN (Homo sapiens), Q14191 | WRN helicase unwinding, fluorescent forked duplex, kinetic | Potency, µM (titrated, usually from 114 µM), without a hit: at the top dose activity change, negative = inhibition, usual class: inhibitors | 360,000 tested, 0.46% active; further: potency means the concentration at half of the fitted maximal effect; on the % scale 0 is the no-effect control and ±100 the full control effect; nearly all actives have a fitted effect of over 55% in size
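Enzyme (20 nM final) and test compound sit together 15 min at room temperature before substrate addition. Substrate is a single-forked duplex oligonucleotide (100 nM) labelled with fluorophore and quencher, with 2 mM ATP; helicase unwinding raises red fluorescence, read kinetically.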
POLB inh: qHTS Assay for Inhibitors of DNA Polymerase Beta. P06746. Pol beta primer extension/strand displacement, fluorescence kinetic. Potency, µM (titrated, usually from 114 µM), for inactives: at the highest dose activity change, negative = inhibition, most hits filed as inhibitors. 340,000 tested, 1.3% active. AID 485314, 2010; further: potency means the concentration at half of the fitted maximal effect; on the % scale 0 is the no-effect control and ±100 the full control effect
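Homogeneous kinetic assay of primer extension and strand displacement by 10 nM Pol beta, preincubated 15 min at room temperature with compound before 50 nM substrate (final) was added. Read at 0 and 10 min; four-parameter Hill fit.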
Pol iota inh: qHTS for Inhibitors of Polymerase Iota. Pol iota fluorescent replication assay, 10 min. Potency, µM (top dose mostly 115 µM), inactives show at the highest dose activity, negative = inhibition, actives largely listed as inhibitors. 390,000 tested, 1% active. AID 588590, 2011; further: potency means the concentration at half of the fitted maximal effect
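Fluorescent replication assay read twice, at 0 min and 10 min after adding 50 nM (final) substrate. Enzyme (10 nM) and compounds were first incubated 15 min at room temperature; enzyme-free buffer wells were negative controls.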
POLK inh: qHTS for Inhibitors of Polymerase Kappa; DNA polymerase kappa (Homo sapiens), Q9UBT6; purified Pol kappa, fluorescent DNA synthesis assay, 10 min; Potency, µM (titrated, usually from 107 µM), for the others: at the highest dose activity, negative = inhibition, most hits filed as inhibitors; 400,000 tested, 0.53% active; AID 588579, 2011; further: potency means the concentration at half of the fitted maximal effect; on the % scale 0 is the no-effect control and ±100 the full control effect
Target sequence (Q9UBT6 whole entry, looked up): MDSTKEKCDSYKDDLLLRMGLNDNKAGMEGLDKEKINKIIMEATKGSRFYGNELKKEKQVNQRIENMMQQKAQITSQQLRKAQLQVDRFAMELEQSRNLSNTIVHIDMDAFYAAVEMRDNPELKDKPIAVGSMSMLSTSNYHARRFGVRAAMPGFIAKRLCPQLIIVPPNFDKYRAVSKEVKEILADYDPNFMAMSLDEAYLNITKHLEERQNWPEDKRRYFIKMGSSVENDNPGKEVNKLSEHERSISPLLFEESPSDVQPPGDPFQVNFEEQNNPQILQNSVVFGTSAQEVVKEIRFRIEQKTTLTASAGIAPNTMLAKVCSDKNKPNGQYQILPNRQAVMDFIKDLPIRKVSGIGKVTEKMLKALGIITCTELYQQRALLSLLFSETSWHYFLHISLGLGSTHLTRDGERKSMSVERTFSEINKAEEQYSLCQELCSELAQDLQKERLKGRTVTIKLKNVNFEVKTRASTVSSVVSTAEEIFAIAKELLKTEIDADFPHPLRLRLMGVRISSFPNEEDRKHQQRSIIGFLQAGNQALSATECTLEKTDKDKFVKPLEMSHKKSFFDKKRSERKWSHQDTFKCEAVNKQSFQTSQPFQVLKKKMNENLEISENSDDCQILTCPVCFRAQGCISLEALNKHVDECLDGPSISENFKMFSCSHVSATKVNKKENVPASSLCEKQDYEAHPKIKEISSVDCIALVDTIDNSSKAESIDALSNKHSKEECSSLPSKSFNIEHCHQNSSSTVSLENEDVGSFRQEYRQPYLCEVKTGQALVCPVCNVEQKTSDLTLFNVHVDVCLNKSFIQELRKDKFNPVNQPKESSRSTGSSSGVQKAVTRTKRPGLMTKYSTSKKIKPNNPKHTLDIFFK
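Fluorescent qHTS in 1536-well format: enzyme (10 nM) and compound sat 15 min at room temperature before 50 nM substrate (final) was added. Signal taken at 0 and 10 min; no-enzyme buffer wells were negative controls.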
POLH inh: qHTS for Inhibitors of Polymerase Eta. DNA polymerase eta (Homo sapiens), Q9Y253. recombinant Pol eta, fluorescent DNA replication assay. Potency, µM (highest dose often 114 µM), for the others: top-dose activity change, negative = inhibition, hits mostly inhibitors. 390,000 tested, 1.2% active. AID 588591, 2011; further: potency means the concentration at half of the fitted maximal effect; on the % scale 0 is the no-effect control and ±100 the full control effect
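Pol eta (10 nM) was preincubated with compounds for 15 min at room temperature, after which fluorescent replication substrate (50 nM final) was added to start the reaction. Fluorescence was read kinetically at 0 and 10 min.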
PI5P4K alpha inh: qHTS for Inhibitors of phosphatidylinositol 5-phosphate 4-kinase (PI5P4K); Phosphatidylinositol 5-phosphate 4-kinase type-2 alpha (Homo sapiens), P48426; PI5P4Kalpha enzyme, ADP-Glo luminescence, 60 min; stronger effect = lower value; 330,000 tested, 1.2% active; max response, %; active means max response of -50% or lower; inconclusive means between -30% and -50%; inactive means -30% or higher; further: value at the top dose of about 77 µM; on the % scale 0 is the no-effect control and ±100 the full control effect
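Human PI5P4Kalpha with substrate in 0.038 M HEPES pH 7.4, 0.28 mM EGTA, 0.1% CHAPS, 5% DMSO; reaction started with 5 microM ATP (final), 60 min at room temperature. ADP formed read by ADP-Glo luminescence.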
An asterisk follows results filed as active; ? = inconclusive; / = no result given; [ ] = another dose, or the depositor's remark. Unless noted, the call rests on the fitted dose curve; in most records, active means well fitted curve in the direction sought with a large enough effect; inconclusive means small, poorly fitted or top-dose-only effect, or another doubt; inactive means no such curve, though single readings can be large; an effect the other way counts as inactive or inconclusive.

SMILES | WRN helicase inh | POLB inh | Pol iota inh | POLK inh | POLH inh | PI5P4K alpha inh
CC(C)(C)c1ccc(C(=O)C[n+]2cccc(Br)c2)cc1 | / | / | 11.8% | -11.8% | / | /
CC(C)C(NC(=O)/C(=C/c1ccco1)NC(=O)c1ccc(Br)o1)C(=O)O (stereo unspecified) | -6.6% | 39.8µM* | ? | ? | 20µM* | 0.4
COc1cc([N+](=O)[O-])ccc1NC(=O)Nc1cnccn1 | -2.9% | 25.2% | -3.9% | 10.2% | 79.4µM* | 0.9
O=C1CC(C(=O)N2CCc3ccccc32)CN1c1cccc(C(F)(F)F)c1 (stereo unspecified) | 9.2% | / | 23.5% | -7.3% | -8.4% | 2.9
Cn1cccc1/C=C1\SC(=Nc2cccc(O)c2)NC1=O | -3.9%[11.6 µM] | 7.4% | ? | -23.7% | ? | -55.4*
O=C(CSc1ccccc1Cl)NC1CCCc2ccccc21 (stereo unspecified) | -9.4% | 12.6µM* | 94.6% | -14.0% | -6.9% | ?
O=C(N/N=C/c1ccc([N+](=O)[O-])o1)C1CC1 | 0.5%[11.6 µM] | 17.8µM* | 22.4µM* | -27.9% | 39.8µM* | -12.2
Cc1nnc(N/N=C/c2ccccc2C(F)(F)F)n1N | 22.9% | -0.3% | ? | -2.3% | -14.3% | 2.0
COc1ccc(/C=C2\C(=O)ON=C2c2cccc([N+](=O)[O-])c2)cc1 | / | 11.9% | / | / | / | /
CCc1ccccc1NC(=O)c1cccc(NC(=O)/C=C/c2ccco2)c1 | -4.5% | 2.5% | 24.9% | -2.4% | -15.2% | -11.8
O=C(Nc1ccc([N+](=O)[O-])cc1Cl)c1ccccc1O | / | / | -15.9% | -10.4% | / | /
CCOc1ccccc1CNC(=O)C1CCN(S(=O)(=O)c2ccc3c(ccn3C)c2)CC1 | / | -3.8% | 25.9% | -5.9%[60.1 µM] | -17.3% | /
O=C(N/N=C/c1ccc(-c2ccccc2[N+](=O)[O-])o1)c1cncc(Br)c1 | -35.2% | 31.1% | 57.6% | -17.7% | -16.1% | -27.5
O=C(O)C1CCCN1c1nc(-c2ccc(Cl)c(Cl)c2)cc(C(F)(F)F)n1 (stereo unspecified) | -1.7% | / | 11.3% | -2.5% | -26.5% | -6.1
CCOC(=O)COc1ccc(/C=C(\C#N)c2nc3ccc(C)cc3[nH]2)cc1OC | / | 11.2µM* | ? | ? | 79.4µM* | /
CCCC(=O)OCCNc1cc(Sc2nc3ccccc3[nH]2)c2nonc2c1[N+](=O)[O-] | 39.8µM* | 6.0% | ? | -13.5% | ? | -25.3
COC(=O)C1=C(C)N(CCCC(=O)O)C(=O)NC1c1ccccc1OS(=O)(=O)c1ccc([N+](=O)[O-])cc1 (stereo unspecified) | -5.5% | / | 17.8% | -3.0% | -0.6% | -105.2*
O=C(N/N=C/c1ccccc1O)NC12CC3CC(CC(C3)C1)C2 | -4.4% | 2.3% | -10.3% | -2.6% | -12.3% | 17.2
Cn1nnc(NC(=O)/C=C/c2ccco2)n1 | 12.0% | 1.6% | 49.7% | 1.4% | -11.1% | 0.0
Cc1cc(C)c(O)c(-c2cc(C(=O)Nc3cccnc3)[nH]n2)c1 | -24.3% | 56.2µM* | ? | -10.9% | -15.4% | 3.7
O=C(O)COc1ccccc1/C=N/NC(=O)COc1ccc(-c2ccccc2)cc1 | ? | ? | -7.2% | -0.6% | 50.1µM* | -1.7
NC(=O)CC(NC(=O)Cc1ccc(Br)cc1)c1ccc(NC2CCN(Cc3ccccc3)CC2)c([N+](=O)[O-])c1 (stereo unspecified) | -0.8% | 44.7µM* | 0.9% | 11.9% | -11.1% | 2.5
Cn1cc(C(c2ccccc2OCC(=O)O)c2cn(C)c3ccccc23)c2ccccc21 | 79.4µM* | -2.7% | 81.7% | -12.7% | 0.9% | -53.1*
Cc1ccc(NC(=O)CSc2ccc(-c3ccco3)nn2)c(C)c1 | -1.2%[57.1 µM] | 1.0% | 32.9% | -10.0% | -2.1% | 0.6
CCOC(=O)C1=C(O)/C(=C/c2cc(OC)c(O)c(OC)c2)SC1=Nc1ccc(OC)cc1 | -11.1%[11.6 µM] | 4.3% | ? | -1.9% | -11.7% | 2.3
COc1cc(N)c(NC(=O)/C=C/c2nc3cc(OC)c(OC)cc3[nH]2)cc1OC | / | / | 45.5% | -4.2% | / | /
CCC(=O)NC(c1cccc([N+](=O)[O-])c1)c1c(O)ccc2ccccc12 (stereo unspecified) | -7.8% | 2.0% | 89.1µM* | -19.3% | 1.8% | -2.9
C=CCn1c(SCC(=O)NCCc2ccccc2)nnc1C1CC1 | -1.3% | / | 11.8% | 1.4% | -14.7% | 4.5

Bioassay records as filed in PubChem.
